# Measurements: the supplement of paper PMC6124720
# Unmarked numbers belong to inactive results.
# Tested on: Pseudogymnoascus destructans 20631-21
# Test: growth activity index (DuctApe, 0 = no growth, 9 = maximal growth) (index 0-9); higher = more fungal growth (less inhibition), active = 0 or less; extreme values may be limits of the assay
# Conditions: temperature: 13 °C, YPD
# [1] = concentration level (1-4, increasing; Biolog proprietary): 1
# [2] = concentration level (1-4, increasing; Biolog proprietary): 2
# [3] = concentration level (1-4, increasing; Biolog proprietary): 3
# [4] = concentration level (1-4, increasing; Biolog proprietary): 4
# 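Also: biolog Phenotype Microarray plates PM21–25, OD595 followed daily over 11 days, growth curves converted to index, mean of two independent experiments.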
Structure (SMILES),growth activity index [1],growth activity index [2],growth activity index [3],growth activity index [4]
O=P(O)(O)OP(=O)(O)O [Sodium pyrophosphate] (Biolog plate: PM24),5.67,4.67,4.67,4
O=C(O)CN(CC(=O)O)c1ccccc1OCCOc1ccccc1N(CC(=O)O)CC(=O)O (Biolog plate: PM22),4.67,1.67,1.33,0.667
O=C([O-])c1ccccc1.[Na+] [Sodium Benzoate] (Biolog plate: PM24),4,5,4.67,4.67
On1ccccc1=S [1-Hydroxypyridine-2-thione (pyrithione)] (Biolog plate: PM21),5.25,4,4.25,2.25
O.O=S(=O)([O-])[O-].O=S(=O)([O-])[O-].O=S(=O)([O-])[O-].[Al+3].[Al+3] [Aluminum sulfate] (Biolog plate: PM24),2,4,6,7
N[C@@H]1CONC1=O [D-Cycloserine] (Biolog plate: PM21),4,5,4.25,0 (active)
CC(=O)OCC1=C(C(=O)O)N2C(=O)[C@@H](NC(=O)Cc3cccs3)[C@H]2SC1 [Cephalotin] (Biolog plate: PM22),5.67,5,5,1
NC[C@@H]1O[C@H](O[C@H]2[C@@H](O)[C@H](O[C@@H]3[C@@H](O)[C@H](N)C[C@H](N)[C@H]3O[C@H]3O[C@H](CO)[C@@H](O)[C@H](O)[C@H]3N)O[C@@H]2CO)[C@H](N)[C@@H](O)[C@@H]1O [Paromomycin] (Biolog plate: PM22),1,1,0.667,0 (active)
N=C(N)c1ccccc1 [Benzamidine] (Biolog plate: PM22),4,0 (active),0 (active),0 (active)
NC[C@H]1O[C@H](O[C@H]2[C@H](O)[C@@H](O[C@H]3O[C@H](CO)[C@@H](O)[C@H](N)[C@H]3O)[C@H](N)C[C@@H]2N)[C@H](O)[C@@H](O)[C@@H]1O [Kanamycin] (Biolog plate: PM25),5,5,5,4.33
O=C(O)/C=C/C(=O)O [Fumaric acid] (Biolog plate: PM25),4.33,4,4,4
CN[C@@H]1[C@@H](O[C@H]2O[C@H](CO)[C@@H](N)[C@H](O)[C@H]2O)OC2C[C@@H](N)[C@@H](O[C@H]3[C@H](O)[C@@H](O)[C@H](N)C[C@@H]3N)OC2[C@@H]1O (some centres not stated) [Apramycin] (Biolog plate: PM24),5,4.33,7.67,4.33
NCC(=O)NO [Glycine hydroxamate] (Biolog plate: PM22),5,3.67,2,0 (active)
CN(C)CCC=C1c2ccccc2CCc2ccccc21 [Amitriptyline] (Biolog plate: PM25),0 (active),0 (active),2.67,6.33
NCCSCC(N)C(=O)O (configuration not stated) [Thialysine] (Biolog plate: PM24),4,4,4.67,5
c1ccc(-c2nn(-c3ccccc3)[n+](-c3cccc4ccccc34)n2)cc1 [Tetrazolium violet] (Biolog plate: PM25),4.33,3,0 (active),2
C=C(CC[C@]12O[C@H](C(=O)O)[C@@](O)(C(=O)O)[C@](C(=O)O)(O1)[C@H](OC(=O)/C=C/[C@@H](C)C[C@@H](C)CC)[C@H]2O)[C@@H](OC(C)=O)[C@H](C)Cc1ccccc1 [Zaragozic acid A] (Biolog plate: PM24),5.67,5.33,0.667,0 (active)
O=[Si](O)O [Sodium metasilicate] (Biolog plate: PM24),4.33,2.67,2.67,3.33
